# Results published in paper PMC4336329 (PLoS ONE, 2015).
# Hit rate of the full screen: of about 310,000 compounds, about 2,200 (0.71%) showed an effect of 50% or more. Effects have a minus sign here. This is one part of a sample in which strong results are shown more often than they occur.
# Target: human ether-à-go-go-related gene (hERG) potassium channel (human, UniProt Q12809)
# Assay: primary screen, population patch clamp on CHO cells stably expressing hERG; higher = less effect of the substance
# Chain of human ether-à-go-go-related gene (hERG) potassium channel (Q12809 whole entry, looked up): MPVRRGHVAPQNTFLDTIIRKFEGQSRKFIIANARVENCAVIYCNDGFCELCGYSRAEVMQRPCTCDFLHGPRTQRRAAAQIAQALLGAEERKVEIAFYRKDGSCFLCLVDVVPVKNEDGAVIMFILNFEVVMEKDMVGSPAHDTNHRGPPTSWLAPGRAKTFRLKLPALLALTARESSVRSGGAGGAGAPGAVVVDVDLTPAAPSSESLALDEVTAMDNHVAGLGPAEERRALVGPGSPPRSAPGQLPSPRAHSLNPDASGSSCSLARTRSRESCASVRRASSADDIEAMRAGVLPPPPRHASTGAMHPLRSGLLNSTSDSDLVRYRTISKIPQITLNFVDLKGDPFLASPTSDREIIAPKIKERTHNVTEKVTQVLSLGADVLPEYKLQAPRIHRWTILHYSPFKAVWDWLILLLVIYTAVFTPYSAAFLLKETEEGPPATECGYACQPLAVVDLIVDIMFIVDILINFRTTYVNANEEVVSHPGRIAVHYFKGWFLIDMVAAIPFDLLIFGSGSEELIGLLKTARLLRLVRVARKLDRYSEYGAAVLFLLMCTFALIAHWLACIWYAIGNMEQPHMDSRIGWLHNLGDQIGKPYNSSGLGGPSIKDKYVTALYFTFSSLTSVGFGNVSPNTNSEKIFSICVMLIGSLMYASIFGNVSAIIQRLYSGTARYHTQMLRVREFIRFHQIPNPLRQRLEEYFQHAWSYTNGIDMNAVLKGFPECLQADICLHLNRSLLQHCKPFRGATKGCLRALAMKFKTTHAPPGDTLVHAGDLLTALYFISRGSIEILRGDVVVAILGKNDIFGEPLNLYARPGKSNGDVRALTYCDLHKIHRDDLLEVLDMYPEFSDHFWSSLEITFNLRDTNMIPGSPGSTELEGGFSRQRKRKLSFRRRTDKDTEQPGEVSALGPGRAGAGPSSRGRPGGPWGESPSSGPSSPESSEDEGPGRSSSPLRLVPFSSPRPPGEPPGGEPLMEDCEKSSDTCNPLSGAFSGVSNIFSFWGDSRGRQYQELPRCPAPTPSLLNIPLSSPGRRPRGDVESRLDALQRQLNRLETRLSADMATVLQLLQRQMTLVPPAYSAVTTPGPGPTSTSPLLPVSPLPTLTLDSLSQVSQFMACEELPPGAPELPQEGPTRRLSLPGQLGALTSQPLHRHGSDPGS
row,SMILES,"hERG current change (%, negative = inhibition) at 1uM"
1,CCCOc1ccc(N2CC(C(=O)Nc3ccccc3C(=O)NCc3ccco3)CC2=O)cc1 (stereo not shown),-29.5%
2,CC1CCC(NC(=O)CN2CCCN(Cc3ccc(F)cc3Cl)C2=O)CC1 (stereo not shown),8.34%
3,CCc1ccc(-c2nc(CN3CCC(C(=O)NCc4ccccc4OC)CC3)c(C)o2)cc1,-13.1%
4,COc1ccc(C)cc1NC(=O)CCN1CCN(c2ccccc2)CC1,3.12%
5,CC(=O)Nc1ccc(N/C(N)=N/c2nc(C)cc(C)n2)cc1,8.5%
6,O=C(CSc1n[nH]c(-c2cccnc2)n1)Nc1ccccc1[N+](=O)[O-],11.9%
7,COC(=O)CN1C(=O)Nc2ccc(Br)cc2C1c1ccccc1Cl (stereo not shown),-8.8%
8,CCOC(=O)c1c(C2CC2)csc1NC(=O)CSCc1c(C)noc1C,11.4%
9,COc1ccccc1N1CCN(Cc2ccccc2)CC1.O=C(O)C(=O)O,6.85%
10,C#CCCOC(=O)N1C2=NC(C(=O)OC)=C(C(=O)OC)[C@@H]3N(C)c4ccc(OC)cc4[C@]23C[C@H]1C(=O)OC,-0.338%
11,COCc1ccc(C(=O)N(C)CC2CCCN(CCc3ccc(OC)cc3)C2)o1 (stereo not shown),-38.5%
12,Cc1ccc(NC(=O)N(Cc2nc3ccccc3c(=O)[nH]2)Cc2cccs2)cc1,5.74%
13,CN(C)/C=N/c1cc(=O)[nH]c(=O)n1CC1CC1,17.1%
14,COc1ccc(CN2CCN(C(C)C(=O)N3CCc4ccccc43)CC2)cc1OC (stereo not shown),-52.3%
15,Cl.O=C(NCCCn1ccnc1)c1cc(Cl)cc(Cl)c1,4.65%
16,CCCCCCCN1CCC(=O)N([C@H](CO)Cc2ccccc2)CC1,-77.2%
17,O=C(N/C(=C\c1ccc([N+](=O)[O-])cc1)C(=O)N1CCOCC1)c1cccc(Br)c1,-79%
18,Cc1cc(N2CCC(C)CC2)nc(-n2nc(C)cc2C)n1,-9.09%
19,CCN1CCN(c2nc(-c3cccs3)nc3ccccc23)CC1,-66.2%
20,COc1ccc(CNC(=O)C2CSC(c3ccc(OC)cc3)N2C(C)=O)cc1 (stereo not shown),5.4%

row,SMILES,"hERG current change (%, negative = inhibition) at 1uM"
1,CCN1C2=NCCCN2c2ccccc21.Cl,2.9%
2,Cc1ccc2nc(N3CCN(C(=O)c4ccc(F)cc4)CC3)c(C#N)cc2c1,-56.8%
3,COc1ccc2c(c1)N1CCN=C1N2C.Cl,5.26%
4,COc1ccc(OCC(O)CN2CCc3ccccc3C2)cc1.Cl (stereo not shown),-2.53%
5,Cc1ccsc1C(=O)C1CCCN(Cc2ccccc2O)C1 (stereo not shown),-3.16%
6,NNC(=O)C1CC(O)CN1S(=O)(=O)c1ccc(Cl)cc1 (stereo not shown),6.56%
7,COc1ccc(S(=O)(=O)n2nc(OC(=O)C3CCCCC3)cc2N)cc1,9.89%
8,COCC1OS(=O)(=O)NC(CC(=O)SC(C)(C)C)C1C (stereo not shown),9.98%
9,COc1cc(O)c(C(CCN2CCCCC2)c2ccc(N(C)C)cc2)c(OC)c1 (stereo not shown),10.3%
10,Cc1ccc(CN2CCN(CCCc3ccccc3)CC2CCO)cc1 (stereo not shown),-68.7%
11,Cl.c1ccc2c(c1)N1CCCN=C1N2CCN1CCCCC1,-26.2%
12,COc1ccc(C(=O)C2CCN(C(=O)c3ccc(F)cc3)CC2)cc1,2.02%
13,OC(COC(c1ccccc1)c1ccccc1)CN1CCN(c2ccccn2)CC1 (stereo not shown),-73.5%
14,COc1ccc(C2=Nn3c([n+](C)c4ccccc43)SC2)cc1.[Br-],-13.2%
15,COc1cccc(OC)c1OCCCCN1CCC(Cc2ccccc2)CC1.O=C(O)C(=O)O,-78.6%
16,Cc1cccc(-n2nc([N+](=O)[O-])c(=NC3CCN(Cc4ccccc4)CC3)n2O)c1,-55.4%
17,O=C(Nc1ccnn1C1CCN(Cc2cccc(F)c2F)CC1)C1CCCC1,8%
18,COC(=O)c1scc(C)c1-n1ccc(C(=O)C(=O)N(C)C)c1,9.29%
19,C=CCn1c(SCC(=O)N2CCN(c3ccccc3)CC2)nnc1-c1ccco1,4.57%
20,CCOc1ccc2nc(NC(=O)Cc3cccs3)sc2c1,6.15%

row,SMILES,"hERG current change (%, negative = inhibition) at 1uM"
1,OCCOc1ccc(CN2CCN(CCCc3ccccc3)C(CCO)C2)cc1 (stereo not shown),-19.8%
2,O=C(CCCN1C(=O)/C(=C/c2ccccc2Cl)SC1=S)Nc1ccccn1,4.44%
3,Cc1ccc(CN2CCN(Cc3ccncc3)CC2CCO)o1 (stereo not shown),-1.98%
4,COc1ccc(-c2noc(CSc3nc4ccccc4c(=O)n3-c3ccccc3)n2)cc1,1.58%
5,COC(=O)c1ccc(N2CCCCC2)c(NS(=O)(=O)c2ccc(C)cc2)c1,12.6%
6,Cc1ccc2sc(NNC(=O)c3ccc4c(c3)OCCO4)nc2c1C,8.2%
7,COc1cc2cc(C(c3nnnn3C(C)(C)C)N3CCc4ccccc4C3)c(=O)[nH]c2cc1OC (stereo not shown),-3.88%
8,CCOC(=O)Cc1nc2ccccc2o1,9.03%
9,CCCCn1c(SCC(=O)Nc2cccc(C)n2)nnc1-c1ccco1,-78%
10,COC(=O)c1ccc(NC(=O)CCN2CCCCC2)cc1.Cl,-51%
11,Nc1nc(CN2CCN(c3ccccc3F)CC2)nc(Nc2ccccc2)n1,0.21%
12,Cn1c(=O)n(C)c2cc(S(=O)(=O)NCC(=O)O)ccc21,4.84%
13,CCCCn1c(NC(=O)c2ccco2)c(C(=O)OCC)c2nc3ccccc3nc21,-22%
14,COc1ccccc1N1CCN(CCCCOc2c(OC)cccc2OC)CC1.O=C(O)C(=O)O,-38.6%
15,O=C(CN1C(=O)CCC1=O)Nc1nc(-c2nc3ccccc3s2)cs1,-4.37%
16,O=C(c1ccco1)N1CCN(C(=O)C2CC(c3ccc(Cl)cc3)=NO2)CC1 (stereo not shown),-66.5%
17,Cc1ccc(NC(=O)c2ccc(CSc3nnc(C)s3)cc2)c(C)c1,9.08%
18,Cc1cc(C)n2c(Br)c(CSc3nc4ccccc4o3)nc2n1,-53%
